# From PubChem BioAssay
# Plk1 PBD FP: blocks phosphopeptide binding to human Plk1 polo box domain. P53350. Plk1 PBD phosphopeptide binding, fluorescence polarization. inhibition, %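 (tested at about 20 µM)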. 0.13% of 97,000 active. AID 693; in the data active = inhibition above about 34%, passing the limit was not always enough
# Target sequence (P53350 whole entry, looked up, the tested form may be a part): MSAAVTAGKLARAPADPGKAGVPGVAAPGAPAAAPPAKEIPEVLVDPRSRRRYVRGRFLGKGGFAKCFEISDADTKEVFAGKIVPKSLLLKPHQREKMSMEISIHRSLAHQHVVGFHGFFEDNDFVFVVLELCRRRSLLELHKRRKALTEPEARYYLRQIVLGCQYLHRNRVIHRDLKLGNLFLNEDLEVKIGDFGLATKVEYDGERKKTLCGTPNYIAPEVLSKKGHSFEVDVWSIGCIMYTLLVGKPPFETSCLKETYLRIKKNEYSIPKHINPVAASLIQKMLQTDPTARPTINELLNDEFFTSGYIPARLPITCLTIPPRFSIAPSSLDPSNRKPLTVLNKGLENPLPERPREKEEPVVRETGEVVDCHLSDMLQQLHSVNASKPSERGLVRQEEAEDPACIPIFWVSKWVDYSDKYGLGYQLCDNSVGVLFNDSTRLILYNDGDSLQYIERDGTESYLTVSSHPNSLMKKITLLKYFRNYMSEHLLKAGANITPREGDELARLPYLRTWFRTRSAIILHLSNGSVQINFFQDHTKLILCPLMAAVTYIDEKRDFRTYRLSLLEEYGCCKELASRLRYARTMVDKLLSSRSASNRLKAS
# PTK2B oligo ant: antagonists of human Pyk2 oligomerization. Q293 cells, Pyk2 FERM NanoBiT luminescence; hits give low values. z-score (the deposit names both 25 µM and 10 µM). 0.83% of 99,000 active. Q14289;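 active = Z-score of -3 or lower, scaled per plate to the spread of control and sample wells; inactive = z-score above -3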;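 note: negative z-score means lost luminescence so less FERM oligomerization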
# HUVEC tox IL1B: HUVEC cytotoxicity counter-screen, IL-1B stimulated; HUVEC cell count loss, Hoechst imaging; cell count reduction, % at 2 µM; 0.41% of 94,000 active; AID 845;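 active = cell count reduction more than 3 SD above the screen-wide mean, cut at about 70% in these data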;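 note: normalized per plate to untreated control cells as the no-loss baseline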
# IL1B NFkB pot: enhances IL-1B driven NFkB nuclear translocation; HUVEC IL-1B NFkB p65 nuclear translocation imaging; activation, % at 2 µM; 0.3% of 94,000 active;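 active = activation above 40%, about the mean plus 3 SD, also judged a hit on visual image review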;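 note: percent activation is computed from the nuclear over cytoplasmic p65 intensity ratio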
# PLK1 inh: inhibitors of human PLK1 kinase; P53350; recombinant PLK1 kinase, TR-FRET peptide phosphorylation; inhibition, % at 10 µM; 0.53% of 97,000 active;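 active = inhibition of 50% or more in the single-concentration screen; inactive = inhibition below 50%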;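 note: 0% = DMSO max control and 100% = H-89 dihydrochloride min control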
# NFkB transloc inh: blocks IL-1B driven NFkB nuclear translocation in HUVEC cells | 0.43% of 94,000 active | HUVEC IL-1B NFkB p65 nuclear translocation imaging | AID 796 | inhibition, % at 2 µM;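 active = inhibition above about 30% together with a positive call from visual inspection of the well image, limit read from the data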;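 note: nuclear over cytoplasmic p65 intensity ratio measured by imaging; 0% = IL-1B stimulated DMSO wells and 100% = unstimulated DMSO wells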
# An asterisk follows results filed as active; x = no result given. In the library only some 2.2% were active in any assay of this set; here they are far more common.
SMILES,Plk1 PBD FP,PTK2B oligo ant,HUVEC tox IL1B,IL1B NFkB pot,PLK1 inh,NFkB transloc inh
c1ccc(CNCc2ccc3c(c2)OCO3)nc1,-22,0.31,2,-7,-13,7
O=C(c1ccc(Cl)cc1)N1CCCC(c2ccccc2)=N1,2,-1.2,-53,-1,-4,1
CCOc1cccc(N(C(=O)Cc2cccs2)C(C(=O)NC2CCCCC2)c2cccn2C)c1 (configuration not stated),-10,-1.1,1,1,-6,-1
CCc1ncc(C(O)c2cccc(OC)c2OC)n1C (configuration not stated),7,-0.09,90*,-99,-6,99*
Cc1ccc(/C=C/C2=Cc3c(sc(NC(=O)CSc4n[nH]c(N)n4)c3C#N)C(C)(C)C2)o1,-3,x,-23,-50,2,50*
O=C(OCc1ccccc1)c1cn(-c2ccccc2)nc1-c1ccncc1,20,-1.3,-3,9,-6,-9
COc1cc(C)nc(N2CCC(C(=O)NC3CCCCC3)CC2)n1,-4,0.12,25,-4,-38,4
COc1ccc(CN(C(=O)c2cccs2)C(C(=O)NC2CCCCC2)c2ccc3ncccc3c2)cc1 (configuration not stated),-6,-3.1*,-11,7,-8,-7
O=[N+]([O-])c1ccc(-c2nc(-c3cccs3)c(-c3cccs3)[nH]2)cc1,2,-4.2*,9,5,-29,-5
C=CCn1c2ccccc2c2nnc(SCCCn3c(=O)[nH]c4ccccc43)nc21,-9,-3.9*,28,4,-8,-4
O=C(CSc1cn(CCNC(=O)c2cccs2)c2ccccc12)NC1CCCC1,-4,x,6,11,16,-11
COc1ccc(C(=O)N/N=C/c2ccc3cccc(OCc4ccccc4)c3n2)cc1,-6,-4*,33,-5,-14,5
CC1CN(Cc2nc3c(c(=O)[nH]c(=O)n3C)n2CCN2CCOCC2)CC(C)O1 (configuration not stated),2,1.4,-6,3,-9,-3
CSCCC(NS(=O)(=O)c1ccccc1F)C(=O)OCc1ccccc1Cl (configuration not stated),x,0.24,x,x,x,x
CCOC(=O)c1cc2c(=O)n3ccccc3nc2n(CCCOC)c1=NC(=O)c1cccnc1,2,x,0,44*,2,-44
COc1ccc(-c2cnc3nc[nH]c(=O)c3n2)cc1,17,-0.23,-59,22,-10,-22
CCOC(=O)C1CCN(c2ncnc3c2cnn3-c2ccccc2)CC1,2,-0.2,x,x,-13,x
Cc1ccc(S(=O)(=O)N2CCOCC2)cc1NC(=O)Cn1ccsc1=N,-2,1.1,-4,40*,-14,-40
Cc1ccc(NC2OC(CO)C(O)C(O)C2O)cc1 (configuration not stated),-6,-0.44,7,-3,-5,3
CCOC(=O)c1ccc(Nc2nc(C(=O)OCC)nc3ccccc23)cc1,-63,-2.9,84*,-3,-8,3
Cc1ccccc1N1C(=O)N(c2cccc(C(F)(F)F)c2)C2CS(=O)(=O)CC21 (configuration not stated),1,-0.56,-9,73*,-8,-73
Cc1ccc(C(=O)c2c(C)oc3c2C(=O)C(=O)c2ccccc2-3)cc1,-3,-3.8*,-2,10,-11,-10
COc1ccc(S(=O)(=O)Cc2ccc(C(=O)N3CCN(c4ccccc4F)CC3)o2)cc1,-3,x,x,x,63*,x
CCn1c(=O)cc(SCC(=O)Nc2ccc3c(c2)OCO3)c2ccccc21,17,-0.54,-26,8,-7,-8
COCCNC(=O)c1ccc(CN2CCOCC2)cc1,11,-0.27,-15,38,-5,-38
COC(=O)c1ccc(NC(=O)CSc2nccn2CCc2ccccc2)cc1,-19,-0.73,4,-5,-7,4
O=C(Nc1cnc2ccccn2c1=O)c1ccc(Cl)cc1,-8,0.29,-5,-4,-1,4
Cc1ccc(-n2cnnn2)c(S(=O)(=O)N2CCOCC2)c1,4,-0.67,-67,-35,-5,35*
CCOC(=O)N1CCN(C(=O)C2CCN(Cc3nc(-c4ccccc4C)oc3C)CC2)CC1,13,x,x,x,68*,x
